Assay outcomes from PubChem.
PKA-R1A act: activates the PKA-R1A holoenzyme complex; P00514+P68181; 340,000 compounds, 0.083% hits; activation, % at 11.4 µM; PKA-R1A dissociation, Cy5-IP20 fluorescence polarization; scaled: DMSO 0%, 113 µM cGMP 100%;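 active = percent activation above the mean of all tested compounds plus 3 SD, cut at about 19% in these data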;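 note: higher means more PKAc released from R1A so a rise in polarization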
IDE cell activ: activators of human insulin-degrading enzyme in cells | P14735 | HEK cells, FAbeta-B cleavage, fluorescence polarization; 0% vehicle, 100% cell-free pure enzyme wells | activation, % at 5.96 µM | 340,000 compounds, 0.073% hits;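 active = activation above the mean of all tested compounds plus 3 SD, set per screening campaign, cut at about 17% in these data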
Target sequence (P14735 whole entry, looked up): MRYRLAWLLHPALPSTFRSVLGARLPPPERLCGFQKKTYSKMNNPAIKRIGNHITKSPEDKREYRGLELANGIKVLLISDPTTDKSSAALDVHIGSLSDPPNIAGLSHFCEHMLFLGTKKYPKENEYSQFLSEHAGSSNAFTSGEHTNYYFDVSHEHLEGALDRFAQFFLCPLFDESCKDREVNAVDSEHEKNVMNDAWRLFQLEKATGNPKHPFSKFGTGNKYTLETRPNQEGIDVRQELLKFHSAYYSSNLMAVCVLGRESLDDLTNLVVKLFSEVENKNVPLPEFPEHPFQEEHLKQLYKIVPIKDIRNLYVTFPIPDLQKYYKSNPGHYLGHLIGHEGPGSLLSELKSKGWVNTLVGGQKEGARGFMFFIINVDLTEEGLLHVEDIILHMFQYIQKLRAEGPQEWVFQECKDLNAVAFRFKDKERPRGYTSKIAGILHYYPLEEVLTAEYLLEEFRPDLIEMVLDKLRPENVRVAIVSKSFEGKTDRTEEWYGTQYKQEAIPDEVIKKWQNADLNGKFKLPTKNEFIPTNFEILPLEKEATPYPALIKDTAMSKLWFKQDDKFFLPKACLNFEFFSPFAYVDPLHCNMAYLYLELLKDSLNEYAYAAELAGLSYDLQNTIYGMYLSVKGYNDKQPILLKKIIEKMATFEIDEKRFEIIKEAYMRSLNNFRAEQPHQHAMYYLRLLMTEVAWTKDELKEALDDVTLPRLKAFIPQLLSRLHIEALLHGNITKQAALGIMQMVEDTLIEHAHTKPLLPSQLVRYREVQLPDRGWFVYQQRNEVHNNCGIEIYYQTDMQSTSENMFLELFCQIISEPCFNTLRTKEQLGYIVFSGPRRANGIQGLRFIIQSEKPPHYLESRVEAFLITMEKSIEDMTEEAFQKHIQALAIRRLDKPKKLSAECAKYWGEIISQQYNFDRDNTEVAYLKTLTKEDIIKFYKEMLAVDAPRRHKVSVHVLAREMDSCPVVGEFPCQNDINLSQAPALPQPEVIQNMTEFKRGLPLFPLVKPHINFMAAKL
E coli Lon inh: inhibitors of E. coli Lon protease | P0A9M0 | purified E. coli Lon protease, fluorescence polarization | inhibition, % at 7.94 µM | 360,000 compounds, 0.42% hits; in the data active = inhibition above about 13%, passing the limit was not always enough;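 note: 0% = enzyme with probe and DMSO and 100% = no enzyme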
Rin1-Abl PPI inh: inhibitors of human Rin1-Abl protein interaction; P00519+Q13671; TR-FRET Rin1/Abl binding, biochemical; inhibition, % at 7.35 µM; 360,000 compounds, 0.4% hits; AID 588664; in the data active = inhibition above about 5%, passing the limit was not always enough
PKA-R2B act: PKA-R2B complex activation. AID 504700. PKA-R2B holoenzyme dissociation, Cy5-IP20 fluorescence polarization; R2B truncated from residue 108, S112A mutant; 0% DMSO only, 100% 113 µM cGMP. 340,000 compounds, 0.079% hits. activation, % at 11.4 µM;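 active = activation above a cutoff set at the mean over all compounds plus 3 SD, cut at about 18% in these data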;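 note: higher means more holoenzyme dissociation and a rise in polarization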
IDE cell inh: cellular human IDE inhibition; P14735; HEK cells, FAbetaB cleavage, fluorescence polarization; inhibition, % at 5.59 µM; 320,000 compounds, 0.41% hits; AID 434962;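 active = percent inhibition above the average of all tested compounds plus 3 SD, set per screening campaign, cut at about 16% in these data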;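 note: IDE supplied by intact live HEK cells; FP after avidin binding of uncleaved biotin substrate so inhibition keeps polarization high; 0% = DMSO wells and 100% = 60 µM reference IDE inhibitor Ii1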
Rin1 Abl conf: confirmation of inhibitors of human Rin1-Abl interaction; AID 602124; inhibition, % at 7.35 µM; TR-FRET Rin1-Abl binding, purified proteins; shares compounds with Rin1-Abl PPI inh; 1,300 compounds, 49% hits
GFP quench: counter-screen for Rin1-Abl inhibitors: GFP fluorescence quenchers. shares compounds with Rin1-Abl PPI inh. inhibitors/quenchers counterscreen. inhibition, % at 6.75 µM. 1,300 compounds, 8.5% hits. AID 602125;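 note: ABL1-eGFP fusion protein alone without its partner RIN1-SBP; 0% = protein with vehicle and 100% = wells lacking protein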
GFP quench dose: quenches GFP in dose response, Rin1-Abl counter-screen. IC50, µM. 230 tested, under 10 active. GFP fluorescence interference/quenching counterscreen. shares compounds with Rin1-Abl PPI inh; call rule not given here;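 note: ABL1-eGFP fusion protein alone without its RIN1 binding partner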
eLon confirm: confirmation of E. coli Lon protease inhibitors | shares compounds with E coli Lon inh | AID 602230 | inhibition, % at 7.94 µM | purified E. coli Lon, fluorescence polarization | 1,400 compounds, 31% hits; in the data active = inhibition above about 16%;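 note: 0% = enzyme with probe and DMSO and 100% = no enzyme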
Numbers without * were called inactive; x = no result given; ! = not confirmed by another sample. An excerpt weighted towards active compounds, which were near 1.3% of everything screened. Cut-off read from the data, not from the text of the source, unless noted: active = inhibition above about 6.5%; inactive = the rest.

SMILES	PKA-R1A act	IDE cell activ	E coli Lon inh	Rin1-Abl PPI inh	PKA-R2B act	IDE cell inh	Rin1 Abl conf	GFP quench	others
CC(C)c1nc(CNC(=O)CC2C(=O)NCCN2Cc2ccccc2)cs1 (stereo unspecified)	-4	x	-1	4	-6	x	x	x
O=C1NC2=C(C(=O)CCC2)C(c2ccccc2Cl)N1 (stereo unspecified)	-2	-5	2	0	-5	-2	x	x
Cc1cc(C)cc(C(=O)NC(CC(N)=O)c2ccc(NC3CCCCCC3)c([N+](=O)[O-])c2)c1 (stereo unspecified)	0	6	11	4	-4	1	x	x
CC(NC(=O)CCn1c(=S)[nH]c2ccsc2c1=O)c1ccccc1 (stereo unspecified)	-1	1	-10	-2	9	12	x	x
COc1cc(OC)c(-c2c3cc(O)c(=O)cc-3oc3cc(O)c(O)cc23)cc1OC	-5	41*	20*	62*	1	-55	73*	-124	GFP quench dose=>68;eLon confirm=-54
COc1ccc(Cc2nc3ccc(C(=O)NCC4COCCO4)cc3o2)cc1 (stereo unspecified)	7	8	-4	7.8*	-8	6	-1	-1
O=C1C=CC(=O)c2c(O)c(N3CCN(CCO)CC3)c(Cl)c(O)c21	-3	8	172*	48*	-12	x	51*	24*	eLon confirm=96*
C=CCc1ccc(OCCCNCc2ccccc2)c(OC)c1	-2	-4	3	0	1	0	x	x
Cc1ccc(NC(=O)CN2C(=O)C3C4C=CC(C4)C3C2=O)cc1 (stereo unspecified)	-4	6	6	6.3*	-12	6	-2	1
Cc1nc2ccccc2n1CC(=O)c1ccccc1	-9	0	2	0	-8	6	x	x
COc1cccc(C(=O)Nc2cccc(-c3ccc4nncn4n3)c2)c1OC	-14	6	-9	-2	-10	2	x	x
O=C(CN1CCCC1)Nc1c2c(nc3ccccc13)N(Cc1ccccc1)CC2	-8	-3	-3	-3	-8	-6	x	x
CCN=c1scc(C)n1/N=C/c1ccc(O)c(O)c1O	-8	-12	25*	20*	2	12	16*	12*	eLon confirm=22*
O=C1C=CC(=O)c2c(O)c(N3CCN(CCOCCO)CC3)c(Br)c(O)c21	-2	4	126*	39*	1	x	54*	25*	eLon confirm=114*
CC(=O)c1ccc2c(c1)C1C=CCC1C(C(=O)O)N2 (stereo unspecified)	x	x	38*	14*	x	x	13*	43*	eLon confirm=22*
CCOc1ccc(CCNC(=O)COC(=O)c2cccc(S(=O)(=O)N3CCCCC3)c2)cc1OCC	-9	11	-6	-2	2	0	x	x
Cc1c2cc(O)c(=O)cc-2oc2cc(O)c(O)cc12	-9	-24	48*	65*	11	8	88*	-16	eLon confirm=196*
CCS(=O)(=O)NCc1cn2c(C)csc2n1	12	5	-5	5	-1	-8	x	x
Cc1cc(NC(=O)CSc2cn(CCNC(=O)c3ccccc3)c3ccccc23)no1	-10	0	20*	24*	-5	0	14*	2	eLon confirm=-7
Oc1c(-c2cc(-c3ccco3)[nH]n2)ccc2ccccc12	-2	3	3	2	-2	-3	x	x
O=C(NCCCO)c1ccc2nc(-c3ccco3)c(-c3ccco3)nc2c1	6	2	-3	11*	-11	x	2	11*
Cc1nc(-c2ccc(C(=O)N3CCCC3)cc2)cs1	-2	4	9	6.2*	1	9	-1	0
COc1ccccc1CNC(=O)C1CCCCN1S(=O)(=O)c1ccccc1 (stereo unspecified)	1	3	-1	-1	5	0	x	x
O=C(NC1CCCCC1)c1ccc(CS(=O)Cc2ccccc2Cl)o1 (stereo unspecified)	0	-1	7	2	11	8	x	x
Cc1ccc(-c2[nH]c3cc(C(=O)NCCCn4ccnc4)ccc3c(=O)c2O)cc1	-1	3	125*	19*	-3	5	11*	11*	eLon confirm=92*
SMILES	PKA-R1A act	IDE cell activ	E coli Lon inh	Rin1-Abl PPI inh	PKA-R2B act	IDE cell inh	Rin1 Abl conf	GFP quench	others
O=S(=O)(c1ccc(Br)cc1Cl)N1CCN(CCO)CC1	4	-5	3	-3	-1	-6	x	x
COC(=O)C1C(=O)C=C(Nc2ccc(F)cc2)CC1c1ccc(OC)cc1 (stereo unspecified)	0	1	-8	6.4*	6	-3	-2	0
NS(=O)(=O)c1ccc(N=Nc2c[nH]c(=O)c(O)c2)cc1	1	1	23	18*	-8	3	14*	24*
O=C(NC(=S)NNS(=O)(=O)c1ccccc1)c1cccnc1	-5	6	17	1	-3	3	x	x
Cc1ccccc1-n1c(SCC(=O)NC2CC2)nc2ccccc2c1=O	-3	x	3	10*	7	x	0	0
O=C(c1ccco1)N1CCN(C(=O)c2ccc(Br)o2)CC1	3	x	-5	0	2	x	x	x
O=C(NC(=S)Nc1ccc(Br)cn1)c1cccs1	-13	-2	-1	-1	1	2	x	x
CC1(C)CC(=O)C2=C(C1)Oc1ncn(CCCn3ccnc3)c(=N)c1C2c1ccccc1 (stereo unspecified)	-5	1	5	4	-14	4	x	x
CCN(CC)Cc1cc(O)c(CN(CC)CC)cc1O	7	-1	35*	11*	1	x	1	5	eLon confirm=30*
COc1cccc(C(=O)NNC(=S)NC2CCCCC2)c1	-1	-4	15	2	-2	-1	x	x
O=C(COC(=O)c1ccc([N+](=O)[O-])cc1Cl)Nc1cccnc1Cl	2	0	1	8.7*	0	2	3	0
COc1ccc(CNC(=O)C2=C(C)C(=O)OC23CCC(C)CC3)cc1 (stereo unspecified)	12	3	-12	7.4*	8	2	0	2
